Screening data from PubChem BioAssay.
An excerpt weighted towards active compounds, which were near 12% of everything screened.
G9a inh – G9a (human) methyltransferase inhibition; Q96KQ7; G9a H3K9 monomethylation, AlphaScreen, 2 h; Potency, µM (titrated, usually from 102 µM), hits mostly inhibitors; hit rate 8.8% among 350,000; further: nearly all actives have a fitted effect of over 75% in size
Target sequence (Q96KQ7 913-1193 limits assumed): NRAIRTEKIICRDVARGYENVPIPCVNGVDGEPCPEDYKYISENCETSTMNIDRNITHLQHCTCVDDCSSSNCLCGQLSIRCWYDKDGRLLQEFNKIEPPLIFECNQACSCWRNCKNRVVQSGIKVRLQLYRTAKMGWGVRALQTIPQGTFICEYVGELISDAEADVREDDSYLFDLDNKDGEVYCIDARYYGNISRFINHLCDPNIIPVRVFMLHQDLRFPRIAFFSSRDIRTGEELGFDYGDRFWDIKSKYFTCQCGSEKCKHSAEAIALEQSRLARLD
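G9a (20 nM) was preincubated 15 min with compound, then reacted 2 h at room temperature with 500 nM biotin-H3K9 peptide and 20 µM SAM. Monomethyl-H3K9 detected by AlphaScreen using anti-H3K9me1 antibody.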
Sfp inh – inhibitors of Bacillus subtilis Sfp phosphopantetheinyl transferase. Biochemical Sfp PPTase activity, qHTS. Potency, µM, most hits filed as inhibitors. hit rate 3.5% among 310,000. AID 1490;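 further: the enzyme is Sfp with the accession as filed and its product quenches rhodamine fluorescence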
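Fluorescence-quenching assay: 15 nM Sfp-PPTase preincubated 15 min at room temperature with compound, then 5 uM rhodamine-CoA and 12.5 uM BHQ-2-labelled YbbR peptide added. Fluorescence (ex 525/em 598 nm) read at start and after 30 min; difference gives rate.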
JMJD2A Tudor – blocks the human JMJD2A Tudor domain. O75164. AlphaScreen JMJD2A-Tudor / H3K4me3 peptide binding. Potency, µM (highest dose often 114 µM), actives largely listed as inhibitors. hit rate 4.4% among 390,000. AID 504339; further: nearly all actives have a fitted effect of over 50% in size
L3MBTL1 block – inhibitors of human L3MBTL1; Q9Y468; Potency, µM (titrated, usually from 57.1 µM), most hits filed as inhibitors; AID 485360; hit rate 0.66% among 230,000; AlphaScreen L3MBTL1–H3K9me1 peptide binding; further: nearly all actives have a fitted effect of over 60% in size
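L3MBTL1 (50 nM) pre-complexed 30 min with biotinylated H3(1-15)K9me1 peptide (75 nM), then compounds added for 30 min at room temperature; AlphaScreen streptavidin donor/nickel chelate acceptor beads (10 ug/mL final) read after 30 min dark incubation.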
BAZ2B block – BAZ2B (human) inhibition | AID 504333 | Potency, µM (doses to about 114 µM), most hits filed as inhibitors | hit rate 4.4% among 360,000 | AlphaScreen BAZ2B-H3K14Ac peptide displacement; further: nearly all actives have a fitted effect of over 60% in size
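BAZ2B 50 nM plus b-H3(5-23)K14Ac 50 nM, PBS pH 7.4/0.01% Tween-20, 30 min RT; compound added (max 110 uM), 30 min RT; streptavidin donor/Ni-chelate acceptor beads 10 ug/mL final, 20 min dark; AlphaScreen read.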
HP1b chromo inh – HP1-beta chromodomain-methylated histone interaction inhibition. P83916. AlphaScreen HP1-beta / biotin-H3K9me3 peptide binding. Potency, µM (top dose mostly 114 µM), actives largely listed as inhibitors. hit rate 0.56% among 390,000; further: nearly all actives have a fitted effect of over 70% in size
Target sequence (P83916 whole entry, looked up): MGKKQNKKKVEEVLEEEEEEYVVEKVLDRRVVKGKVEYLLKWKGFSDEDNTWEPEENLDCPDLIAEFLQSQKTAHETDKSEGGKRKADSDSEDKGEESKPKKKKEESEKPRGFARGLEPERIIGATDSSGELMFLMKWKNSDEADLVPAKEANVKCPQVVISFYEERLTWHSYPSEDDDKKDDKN
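HP1-beta protein (50 nM final) preincubated 30 min at room temperature with biotinylated H3(1-18)K9me3 peptide (50 nM) in PBS pH 7.4, 0.01% Tween-20, then compound added for 30 min. AlphaScreen streptavidin donor/nickel chelate acceptor beads (10 ug/mL final), 30 min dark, luminescence read.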
A number is an active result; i = inactive; ? = inconclusive; nt = no result shown; [ ] = remark or other dose. The call rests on the fitted dose curve; in most records, active means well fitted curve in the direction sought with a large enough effect; inconclusive means small, poorly fitted or top-dose-only effect, or another doubt; inactive means no such curve, though single readings can be large; an effect the other way counts as inactive or inconclusive.

SMILES	G9a inh	Sfp inh	JMJD2A Tudor	L3MBTL1 block	BAZ2B block	HP1b chromo inh
N#Cc1c(SCC(=O)Nc2ccccc2C(F)(F)F)sc2c(O)cc(=O)[nH]c12	i	14.1µM	i	nt	i	i
CC(=O)c1cccc(CN2CCCC(C(=O)c3ccc4c(c3)OCO4)C2)c1 (configuration not stated)	nt	i	i	i	i	i
Cc1cccc(-c2nnc(SCC#N)n2-c2ccccc2)c1	?	i	i	i	i	i
CCC(C)(C)c1nnc(NC(=O)C2CC(=O)N(CCc3ccc(F)cc3)C2)s1 (configuration not stated)	45µM	i	i	nt	i	i
C=CCn1c(COc2cccc(C)c2)nnc1SCC(=O)NC(=O)NCc1ccco1	?	25.1µM	?	?	?	i
Cc1ccc2nc(N/N=C\c3ccc([N+](=O)[O-])o3)nc(-c3ccccc3)c2c1	i	i	i	nt	i	i
CC(=O)Nc1ccc(N2CCN(Cc3ccccc3)CC2)cc1	i	i	i	nt	i	i
CCc1ccccc1NC(=O)c1cnc2sc(N3CCCC3)nn2c1=O	i	nt	i	nt	i	i
O=C(Oc1ccccc1O)c1cccc2ccccc12	45µM	i	nt	i	i	nt
Cc1ccc(NC(=O)C(Cc2ccccc2)n2cccc2)cc1 (configuration not stated)	i	i	i	nt	i	i
COc1cc2c(cc1OC)C1=C(C#N)CCC(=NC(=O)c3ccco3)N1CC2	i	i	i	i	i	i
CCC1(CC)Cc2ccccc2C(CC(=O)N2CCOCC2)=N1	40µM	i	22µM	nt	56µM	i
CC(C)Oc1cccc(C(=O)NC(=S)Nc2ccc(Cl)c(C(=O)O)c2)c1	nt	i	?	i	i	i
CCN1C(=O)[C@H]2[C@H]3[C@H](O)[C@H](O)C/C(=N/O[C@@H](C)c4cn([C@H]5COC[C@H]5O)nn4)[C@@H]3CC[C@@H]2C1=O	nt	i	nt	nt	nt	nt
O=C(CCn1cccn1)Nc1ccc(Br)cc1F	i	nt	i	nt	i	i
COc1ccc2c(c1)CCc1c(C(=O)Nc3ccc(F)c(Cl)c3)noc1-2	i	nt	i	nt	i	i
CCOc1ccc(OCCOCCNCCOC)cc1	?	i	10µM	i	i	i
Cc1ccc(C(=O)NC(=S)N2CC(C)OC(C)C2)cc1[N+](=O)[O-] (configuration not stated)	39.8µM	i	i	i	i	i
COc1ccc(N2CCN(C(=O)c3ccccc3Br)CC2)c([N+](=O)[O-])c1	56µM	i	?	i	i	i
O=C(O)c1c2c(nc3ccccc13)/C(=C/c1ccc(O)cc1)CCC2	i	i	i	i	i	i
CSc1nc(-c2ccco2)nn1C(=O)c1ccco1	39.8µM	?	i	i	i	i
C#C[C@]1(O)CC[C@H]2[C@H]3CCc4cc(O)ccc4[C@@H]3CC[C@@]21C	nt	i	nt	nt	nt	nt
CCOc1ccc(-c2csc(NC(=O)C3CCCO3)n2)cc1 (configuration not stated)	i	i	i	i	i	i
O=C1C2C3C=CC(C4CC34)C2C(=O)N1/N=C/c1ccc([N+](=O)[O-])s1 (configuration not stated)	i	i	i	i	i	i
COc1cccc2cc(C(=O)N(Cc3cccs3)Cc3cccs3)c(=O)oc12	nt	nt	i	nt	nt	i
SMILES	G9a inh	Sfp inh	JMJD2A Tudor	L3MBTL1 block	BAZ2B block	HP1b chromo inh
CCC(CC)c1nnc(NC(=O)C2CC(=O)N(CCc3ccc(OC)c(OC)c3)C2)s1 (configuration not stated)	i	nt	i	i	i	i
COc1ccc(CNCc2ccc(C(=O)O)s2)cc1	i	nt	i	nt	i	i
NC(=O)/C=C/C(=O)Nc1ccc(Cl)cc1	11.2µM	i	i	i	i	i
CN(C)c1ccc(CN(C(=O)/C=C/c2ccccc2Cl)C2CCS(=O)(=O)C2)cc1 (configuration not stated)	i	i	44.7µM	i	25.1µM	i
COc1cc(C(F)(F)F)c(C(=O)N(C)Cc2cccc(Cl)c2)cn1	i	i	i	i	i	i
COc1ccc(-c2sc3ccccc3c2-c2ccc(OCCN3CCCCC3)cc2)cc1	nt	nt	44.7µM	i	nt	i
O=C(Cn1ncc2c(=O)oc3ccccc3c21)N1CCN(c2ccc(Cl)cc2)CC1	i	nt	i	nt	nt	i
Cc1ccc(NCc2ccccc2O)c(C)c1	44.7µM	i	?	nt	31.6µM	i
Cc1cccc2c1NC(=O)/C2=C\C(=O)c1cccs1	?	i	i	nt	i	i
NCCCCCCNS(=O)(=O)c1ccc2c(Cl)cccc2c1	nt	i	nt	nt	nt	nt
N#Cc1c(N)oc(-c2ccco2)c1-c1ccco1	45µM	32µM	?	i	?	i
O=c1oc2ccccc2c2oc3cc(O)c(O)cc3c12	nt	?	7.9µM	?	40µM	?
O=C1ON=C(c2ccc([N+](=O)[O-])cc2)/C1=C/c1ccccc1O	79.4µM	39.8µM	i	nt	i	i
Cc1nn(Cc2ccccc2)c(C)c1NC(=O)CCCn1nc([N+](=O)[O-])c(Cl)c1C	i	i	40µM	i	i	i
O=C(O)C1CCCCC1C(=O)Nc1cccc2ccccc12 (configuration not stated)	11µM	i	i	i	i	i
O=C(CCN1C(=O)/C(=C/c2cccs2)SC1=S)Nc1ccc(C(=O)O)cc1	?	i	?	nt	56µM	i
O=C1C(C=NCCCn2ccnc2)=C(O)c2ccccc21	nt	nt	i	nt	nt	i
COc1cc(CNC(C)c2ccccc2)cc(Br)c1OCc1ccccc1 (configuration not stated)	i	?	i	i	i	i
CCc1cccc2c(-c3ccc(F)cc3)nc(SCC(=O)Nc3ccccc3)nc12	i	nt	i	nt	i	i
Cn1ncc(Cl)c1C(=O)Nc1cccc(Cl)c1	2.8µM	20µM	89µM	i	i	i
COc1ccc(OC)c(NC(=O)C(OC(=O)CNC(=O)c2ccccc2)c2ccccc2)c1 (configuration not stated)	nt	nt	i	nt	nt	nt
CCOC(=O)c1ccc(NC(=O)CSc2cc(-c3ccccc3)nc(C)n2)cc1	i	nt	i	nt	i	i
COc1ccc2c(c1)Cc1sc(NC(=O)c3cccs3)nc1-2	i	25.1µM	i	i[11.4 µM]	i	i
Cc1ccccc1OCC(=O)Nc1ccc(OCc2cc(=O)n3ccsc3n2)cc1	i	nt	i	nt	i	i
Cc1cccc(/C=N/n2c(-c3ccccc3)n[nH]c2=S)c1O	1.3µM	79µM	22µM	i	?	50µM
SMILES	G9a inh	Sfp inh	JMJD2A Tudor	L3MBTL1 block	BAZ2B block	HP1b chromo inh
COc1cc(NC(=O)CC(C)S(=O)(=O)c2cc3c4c(c2)CCN4C(=O)CC3)cc(OC)c1 (configuration not stated)	i	nt	i	nt	i	i
CCC(C)NC(=O)c1ccc2nc(-c3ccco3)c(-c3ccco3)nc2c1 (configuration not stated)	nt	nt	i	nt	nt	i
O=C(O)c1nc(NCCc2ccccc2)ncc1Cl	35µM	i	?	nt	i	i
O=[N+]([O-])c1cccc(Cl)c1CSc1ccccn1	45µM	i	i	i	?	i
CCOC(=O)Nc1ccc2c(c1)C(=NNC(N)=S)c1ccccc1-2	nt	nt	?	nt	nt	i
CC(C)c1ccc2c(c1)CCC1C(C)(CN)CCCC21C (configuration not stated)	i	11µM	i	nt	i	i
